Bioassay records as filed in PubChem.
ELG1 genotoxic = inducers of genotoxicity in HEK293T ELG1-luciferase cells; HEK293T ELG1-luciferase reporter, luminescence, 16 h; Potency, µM (series often up to 46 µM), for the others: at the top dose activity change, positive = activation, hits mostly activators; hit rate 1.3% among 330,000; further: % of control where 0% means no effect; nearly all actives have a fitted effect of over 60% in size
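Luminescence read-out: rising ELG1-luciferase signal, reflecting elevated ELG1 protein under genetic stress, flags genotoxic compounds. Cells were treated for 16 hr at 37 °C before ONE-Glo detection.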
NPC1 promoter act = activates the NPC1 promoter; Huh7 NPC1 promoter luciferase reporter, 24 h; Potency, µM (top dose mostly 9.22 µM), without a hit: top-dose activation, actives largely listed as activators; hit rate 2.4% among 320,000; further: % of control where 0% means no effect; nearly all actives have a fitted effect of over 60% in size
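Stable NPC1-promoter luciferase Huh7 line; cpd (DMSO) 24 h, 37 °C, 5% CO2; Amplite luciferase reagent 10 min RT; luminescence readout. qHTS format.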
SMN2 splice up = SMN2 splice variant enhancement; HEK293 SMN2-luciferase splicing reporter, luminescence, 30-36 h; Potency, µM (titrated, usually from 46.1 µM), for the others: top-dose activity change, positive = activation, hits mostly activators; hit rate 2.8% among 210,000; AID 1458; further: % of control where 0% means no effect; nearly all actives have a fitted effect of over 55% in size
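HEK293 cells carry an SMN2 […]–luciferase reporter in which exon 7 inclusion puts luciferase in frame. Cells were plated 10-12 h before compound addition, then incubated 30-36 h at 37C. ONE-Glo luminescence was read; sodium butyrate at 4.5 mM final served as control.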
ELG1 repair inh = inhibitors of ELG1-dependent DNA repair in HEK293T cells; HEK293T ELG1-luciferase reporter, luminescence, 16 h; DNA damage induced by 5-fluorouridine; Potency, µM (series often up to 46.1 µM), inactives show top-dose activity change, negative = inhibition, usual class: inhibitors; hit rate 2.3% among 330,000; AID 504467; further: on the % scale 0 is the no-effect control and ±100 the full control effect; nearly all actives have a fitted effect of over 55% in size
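In this reporter screen, reduction of luminescence relative to DMSO vehicle indicated activity. Compounds and 5-fluorouridine were added together to 2,000 cells per well, incubated for 16 hr at 37 °C, then developed with ONE-Glo.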
FLuc counter = firefly luciferase modulation, counter-screen for miR-21 project | P08659 | purified FLuc, Km substrates, luminescence inhibition | Potency, µM (series often up to 57.5 µM), for the others: at the highest dose activity change, negative = inhibition, actives largely listed as inhibitors | hit rate 6.9% among 360,000 | AID 588342;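 further: plate controls were vehicle for no effect and reference inhibitor for full effect; nearly all actives have a fitted effect of over 55% in size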
Target sequence (P08659 whole entry, looked up): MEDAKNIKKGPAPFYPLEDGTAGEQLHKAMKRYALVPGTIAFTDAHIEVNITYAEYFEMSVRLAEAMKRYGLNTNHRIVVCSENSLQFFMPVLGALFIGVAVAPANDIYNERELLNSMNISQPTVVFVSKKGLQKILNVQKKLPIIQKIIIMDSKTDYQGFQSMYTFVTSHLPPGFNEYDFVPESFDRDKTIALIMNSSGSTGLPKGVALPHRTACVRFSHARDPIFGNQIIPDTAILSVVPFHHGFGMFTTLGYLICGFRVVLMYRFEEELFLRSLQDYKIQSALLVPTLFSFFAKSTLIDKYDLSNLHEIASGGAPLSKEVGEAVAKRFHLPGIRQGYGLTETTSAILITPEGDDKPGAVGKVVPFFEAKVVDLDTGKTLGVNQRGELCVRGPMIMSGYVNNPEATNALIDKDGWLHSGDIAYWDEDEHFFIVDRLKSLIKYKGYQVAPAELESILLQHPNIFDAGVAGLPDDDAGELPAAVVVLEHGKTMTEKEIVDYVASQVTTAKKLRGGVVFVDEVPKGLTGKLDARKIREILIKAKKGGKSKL
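Purified P. pyralis luciferase, 10 nM final, with Km-level 10 uM D-luciferin and 10 uM ATP in 50 mM Tris acetate pH 7.5, 10 mM Mg acetate, 0.01% Tween-20, 0.05% BSA; 6-point qHTS titration about 60 µM downward; luminescence read.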
Rab9 prom act = activators of Rab9 promoter | Huh7 Rab9 promoter-luciferase reporter, luminescence, 24 h | hit rate 2.8% among 320,000 | Potency, µM (titrated, usually from 9.22 µM), for inactives: at the highest dose activation, negative = inhibition, usual class: activators | AID 485297; further: % of control where 0% means no effect; nearly all actives have a fitted effect of over 60% in size
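Luciferase signal after 10 min detection reagent at ambient indicates Rab9 promoter upregulation; stably transfected Huh7 cells were treated 24 h with compound in DMSO at 37 °C, 5% CO2.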
Starred values were filed as active, the others as inactive; [ ] = another dose, or the depositor's remark. Only some compounds are listed: those with a hit (about 9.4% of all), similar ones and a draw of the others. The call rests on the fitted dose curve; in most records, active means well fitted curve in the direction sought with a large enough effect; inconclusive means small, poorly fitted or top-dose-only effect, or another doubt; inactive means no such curve, though single readings can be large; an effect the other way counts as inactive or inconclusive. Potency means the concentration at half of the fitted maximal effect.

What do the screens show for `O=C(c1cc2ccccc2c(=O)o1)N1CCCCCC1`?
ELG1 genotoxic: 14.9%; NPC1 promoter act: 0.9%; SMN2 splice up: 2.2%; ELG1 repair inh: inconclusive; FLuc counter: 23.9µM*; Rab9 prom act: 12.7%

How did Cc1ccccc1C(=O)Nc1cccc(NC(=O)c2ccc(-c3ccc(Br)cc3)o2)c1 do in these assays?
ELG1 genotoxic: -0.4%; NPC1 promoter act: -2.8%; SMN2 splice up: 24.4%; ELG1 repair inh: 9.2µM*; FLuc counter: 4.78µM*; Rab9 prom act: -1.1%

What do the screens show for `CCCCn1c(CN2CCN(c3cccc(Cl)c3)CC2)nc2c1c(=O)[nH]c(=O)n2C`?
ELG1 genotoxic: -1.2%; NPC1 promoter act: -25.1%; SMN2 splice up: -25.9%; ELG1 repair inh: inconclusive; FLuc counter: 5.8%; Rab9 prom act: -7.6%

How did CCc1ccccc1OCC(=O)Nc1cc(S(=O)(=O)N2CCOCC2)ccc1N1CCCCC1 do in these assays?
ELG1 genotoxic: -10.8%; NPC1 promoter act: -4.7%; ELG1 repair inh: inconclusive; FLuc counter: 3.8%; Rab9 prom act: -3.4%

Results for CN(C)c1ccc(N=Nc2ccccc2C(=O)OCC(=O)N(C)C2CCCCC2)cc1 ?
ELG1 genotoxic: 0.1%; NPC1 promoter act: 25.6%; SMN2 splice up: inconclusive; ELG1 repair inh: -16.9%; FLuc counter: 1.07µM*; Rab9 prom act: inconclusive

How did O=C(Nc1cccc(S(=O)(=O)N2CCOCC2)c1)c1ccc(Cl)nc1 do in these assays?
ELG1 genotoxic: -11.7%; ELG1 repair inh: inconclusive

Results for CCCCN(C)C(=O)c1ccc2c(c1)N(Cc1cccc(Cl)c1)C(=O)c1ccccc1S2=O (centres undefined) ?
FLuc counter: 4.4%

Results for O=c1c(-c2ccc(F)cc2)coc2cc(O)ccc12 ?
ELG1 genotoxic: inconclusive; NPC1 promoter act: 3.16µM*; SMN2 splice up: 77.5%; ELG1 repair inh: inconclusive; FLuc counter: 13.5µM*; Rab9 prom act: 3.55µM*

Results for CC(C)(C)c1ccc(-c2csc(NNC3=NCCCCC3)n2)cc1 ?
ELG1 genotoxic: inconclusive; NPC1 promoter act: 2.1%; SMN2 splice up: -14.8%; ELG1 repair inh: -1.7%; FLuc counter: 15.1µM*; Rab9 prom act: -0.8%

Results for O=C(NCc1ccccc1F)C(=O)NCC(c1cccs1)S(=O)(=O)c1cccs1 (centres undefined) ?
FLuc counter: -7.5%

Results for O=C(/C=C/c1cccc([N+](=O)[O-])c1)Nc1cc(C(=O)O)cc(C(=O)O)c1 ?
ELG1 genotoxic: -9.0%; NPC1 promoter act: -9.5%; SMN2 splice up: -45.3%; ELG1 repair inh: 6.2%; FLuc counter: -17.9%; Rab9 prom act: 1.6%

Results for CN(C)c1cccc(/C=C(\C#N)c2ccccc2)c1 ?
ELG1 genotoxic: 4.11µM*; NPC1 promoter act: inconclusive; ELG1 repair inh: inconclusive; FLuc counter: 1.2µM*; Rab9 prom act: 0.501µM*

What do the screens show for `CN(C)CCCNc1ncnc2nc[nH]c12`?
SMN2 splice up: 0.8%[9.22 µM]

What do the screens show for `Cc1[nH]n(-c2ccccc2)c(=O)c1N=Nc1ccc(Cl)cc1`?
ELG1 genotoxic: -1.8%; NPC1 promoter act: 22.9%; ELG1 repair inh: 17.1%; FLuc counter: -18.5%; Rab9 prom act: 13.3%

Results for COc1cc(NC(=O)c2cccs2)ccc1NC(=O)c1ccco1 ?
ELG1 genotoxic: 18.4µM*; NPC1 promoter act: 29.6%; SMN2 splice up: 11.2µM*; ELG1 repair inh: inconclusive; FLuc counter: inconclusive; Rab9 prom act: inconclusive

What do the screens show for `CCCC(=O)c1ccc(-c2ccccc2)cc1`?
ELG1 genotoxic: inconclusive; NPC1 promoter act: 5.9%; SMN2 splice up: inconclusive; ELG1 repair inh: inconclusive; FLuc counter: 16.9µM*; Rab9 prom act: -0.1%

Results for COc1ccc(C(C)=O)cc1COc1cc(C)c(Cl)c(C)c1 ?
ELG1 genotoxic: -0.9%; NPC1 promoter act: -0.9%; ELG1 repair inh: -12.6%; FLuc counter: -0.1%; Rab9 prom act: -9.2%

What do the screens show for `Cc1ccc(C(=O)Cc2ccccc2)o1`?
ELG1 genotoxic: 9.9%; NPC1 promoter act: -3.1%; ELG1 repair inh: 27.5%; FLuc counter: -0.1%; Rab9 prom act: -5.6%

What do the screens show for `O=C(CSc1oc(-c2ccccc2)nc1S(=O)(=O)c1ccc(Br)cc1)c1ccccc1`?
SMN2 splice up: -2.8%; FLuc counter: 2.6%

How did CC(C)(C)c1ccc2c(c1)OC(C(=O)N/N=C\c1ccncc1)CO2 (centres undefined) do in these assays?
ELG1 genotoxic: -5.3%; NPC1 promoter act: -3.9%; ELG1 repair inh: 14.6µM*; FLuc counter: inconclusive; Rab9 prom act: -0.8%

Results for COc1ccc(/C=C2\SC(=O)N(CCCC(=O)Nc3cc(Cl)ccc3C(=O)O)C2=O)cc1 ?
ELG1 genotoxic: -9.2%; ELG1 repair inh: 2.06µM*

What do the screens show for `Cc1cc(C(=O)CSc2ncccn2)c(C)n1Cc1ccco1`?
ELG1 genotoxic: inconclusive; NPC1 promoter act: 1µM*; SMN2 splice up: 3.55µM*; ELG1 repair inh: inconclusive; FLuc counter: 3.01µM*; Rab9 prom act: 0.562µM*

What do the screens show for `O=C(Nc1ccc(N2CCOCC2)c(Cl)c1)c1ccccc1Cl`?
ELG1 genotoxic: inconclusive; NPC1 promoter act: 25.7%; ELG1 repair inh: inconclusive; FLuc counter: 26.9µM*; Rab9 prom act: inconclusive

Results for C=CC1=C2C=C(C3CC3)N(C3CCCC3)C=C2C(=O)C(C)(OC(=O)c2ccco2)C1=O (centres undefined) ?
SMN2 splice up: -3.0%[9.22 µM]

Results for O=C(c1ccc2c(c1)N(Cc1ccc(Cl)cc1)C(=O)c1ccccc1S2(=O)=O)N1CCCC1 ?
SMN2 splice up: -9.4%; FLuc counter: -5.2%

Results for Cc1ccc(-c2nnc(SCC(=O)c3ccc(Cl)cc3)n2-c2ccccc2)cc1 ?
FLuc counter: -5.1%

How did COc1ccc(C(=O)CSc2nnc(-c3ccc(C)cc3)o2)cc1 do in these assays?
ELG1 genotoxic: inconclusive; NPC1 promoter act: 0.2%; SMN2 splice up: 1.0%; ELG1 repair inh: 0.0%; FLuc counter: -0.6%; Rab9 prom act: -7.1%

Results for COc1ccc2c(=O)c(-c3ccc(OC)c(OC)c3)coc2c1 ?
ELG1 genotoxic: inconclusive; NPC1 promoter act: inconclusive; ELG1 repair inh: inconclusive; FLuc counter: 7.57µM*; Rab9 prom act: inconclusive
